Assay results from PubChem BioAssay.
The source made the active and inactive calls.

Assays:
[1] = small molecules captured by biotinylated probe aFSTL3 – biochemical, small-molecule microarray, fluorescence 635/667, stem cell growth factor project, primary screen (AID 1064); details: higher = more signal;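 also: measures binding of the biotinylated anti-FSTL3 antibody to printed compounds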
[2] = binders from COS7 lysate, DM2A8 probe, primary screen, torsin A project, cell lysate, small-molecule microarray, fluorescence 635/667 (AID 1065); details: higher = more signal, COS7 lysate expressing mutant human TOR1A
[3] = small molecules captured by biotinylated probe aFGF2 – biochemical, small-molecule microarray, fluorescence 635/667, stem cell growth factor project, primary screen (AID 1067); details: higher = more signal;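 also: measures binding of biotinylated aFGF2 protein to printed compounds on slides; z-score merges feature fluorescence and signal-to-noise across triplicate slides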
[4] = small molecules captured by biotinylated probe aFGF10 – biochemical, small-molecule microarray, fluorescence 635/667, stem cell growth factor project, primary screen (AID 1071); details: higher = more signal;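 also: score merges 667 nm spot intensity and signal to noise from triplicate slides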
[5] = target: Neurogenic locus notch homolog protein 2 (Homo sapiens) (UniProt Q04721); assay: small molecules binding Notch2 protein – biochemical, small-molecule microarray, 635 nm fluorescence, stem cell growth factors, primary screen (AID 1073); details: higher = more signal
[6] = target: Pro-neuregulin-1, membrane-bound isoform (Homo sapiens) (UniProt Q02297); assay: small molecules binding neuregulin-1 protein – biochemical, small-molecule microarray, fluorescence 635/667, psychiatric disease protein project, primary screen (AID 1075); details: NRG1 binding, 635 nm fluorescence, higher = more signal;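 also: score combines 667 nm spot fluorescence with signal to noise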
[7] = system: Neuregulin-1 EGF-like domain; assay: small molecules binding NRG1 EGF domain – biochemical, small-molecule microarray, 635 nm fluorescence, primary screen (AID 1081); details: higher = more signal;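 also: binding of the protein to compounds printed on small-molecule microarray slides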
[8] = FRG1 expression reporter modulators in myotubes – cell-based, C2C12 myotubes, firefly/Renilla luciferase, luminescence, FRG1 inhibition for FSHD, primary screen (AID 1084); details: FRG1 promoter luciferase, higher = more signal, called active from +8 up or from −8 down
[9] = small molecules captured by biotinylated probe aFST – biochemical, small-molecule microarray, fluorescence 635/667, stem cell growth factor project, primary screen (AID 1086); details: higher = more signal;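 also: score merges 667 nm fluorescence with signal-to-noise of each printed compound spot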
[10] = binders of probe aHhip on microarray, primary screen, stem cell growth factor project, biochemical, small-molecule microarray, fluorescence 635/667 (AID 1087); details: higher = more signal;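 also: score merges spot fluorescence at 667nm with spot signal to noise ratio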
[11] = system: PRMT1 (protein arginine N-methyltransferase 1); assay: small molecules binding arginine methyltransferase PRMT1 – biochemical, small-molecule microarray, 635 nm fluorescence, primary screen (AID 1088); details: higher = more signal;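 also: binding of Prmt1 protein to compounds spotted on small-molecule microarray slides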
[12] = growth effects on S. cerevisiae YJM789 – YJM789 clinical isolate, OD600, 24 h, basal, primary screen (AID 1089); details: higher = more signal, called active from +8 up or from −8 down;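 also: growth of clinical yeast isolate S. cerevisiae YJM 789 seeded 1000 cells per well; test concentration not given here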
[13] = S. pombe growth modifiers, basal conditions – strain 972, OD600, 24 h, no modulator, primary screen (AID 1090);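 also: basal condition with compound alone and no growth modifier present; test concentration not given here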; details: S. pombe 972 growth, higher = more signal, called active from +8 up or from −8 down
[14] = budding yeast growth modifiers under rapamycin – strain BY4716, OD600, 96 h, primary screen (AID 1091); also: test concentration not given here; details: S. cerevisiae BY4716 + rapamycin, higher = more signal, called active from +8 up or from −8 down
[15] = target: Torsin-1A-interacting protein 2 (Homo sapiens) (UniProt Q8NFQ8); assay: small molecules binding lysate-expressed LULL1 – cell lysate, human LULL1 lysate, 635/667 nm fluorescence, primary screen (AID 1092); details: small-molecule microarray, hLULL1 lysate binding, 635 nm fluorescence; higher = more signal;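 also: probe is lysate of COS7 cells overexpressing human LULL1; score merges per-feature 667 nm fluorescence with signal-to-noise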
[16] = optical density change of DRC41 E. coli – strain DRC41, OD650, 24 h, E. coli filamentation project, primary screen (AID 1093);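 also: MC1000 strain lacking acrAB efflux and sulA so SOS filamentation is blocked; test concentration not given here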; details: E. coli DRC41 growth, higher = more signal, called active from +8 up or from −8 down
[17] = probe aLefty2 binding to arrayed compounds – biochemical, biotinylated probe, 635/667 nm fluorescence, primary screen (AID 1094); details: small-molecule microarray, higher = more signal;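 also: score merges spot fluorescence near 667 nm with spot signal-to-noise ratio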
[18] = system: Noggin (protein binding on small-molecule microarray); assay: small molecules binding Noggin protein – biochemical, 635/667 nm fluorescence, primary screen (AID 1095); details: 635 nm fluorescence, higher = more signal;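 also: score merges 667 nm feature fluorescence with signal to noise over triplicate slides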
[19] = target: Neurogenic locus notch homolog protein 3 (Homo sapiens) (UniProt Q9UM47); assay: small molecules binding NOTCH3 protein – biochemical, 635/667 nm fluorescence, primary screen (AID 1096); details: small-molecule microarray, 635 nm fluorescence, higher = more signal
[20] = probe aEGFR binding to arrayed compounds – biochemical, biotinylated probe, 635/667 nm fluorescence, primary screen (AID 1097); details: small-molecule microarray, higher = more signal;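 also: probe is a biotinylated anti-EGFR antibody binding compounds printed on slides; score combines fluorescence near 667 nm and signal to noise of each spot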

Torsin-1A-interacting protein 2 (Homo sapiens), sequence (Q8NFQ8 whole entry, looked up): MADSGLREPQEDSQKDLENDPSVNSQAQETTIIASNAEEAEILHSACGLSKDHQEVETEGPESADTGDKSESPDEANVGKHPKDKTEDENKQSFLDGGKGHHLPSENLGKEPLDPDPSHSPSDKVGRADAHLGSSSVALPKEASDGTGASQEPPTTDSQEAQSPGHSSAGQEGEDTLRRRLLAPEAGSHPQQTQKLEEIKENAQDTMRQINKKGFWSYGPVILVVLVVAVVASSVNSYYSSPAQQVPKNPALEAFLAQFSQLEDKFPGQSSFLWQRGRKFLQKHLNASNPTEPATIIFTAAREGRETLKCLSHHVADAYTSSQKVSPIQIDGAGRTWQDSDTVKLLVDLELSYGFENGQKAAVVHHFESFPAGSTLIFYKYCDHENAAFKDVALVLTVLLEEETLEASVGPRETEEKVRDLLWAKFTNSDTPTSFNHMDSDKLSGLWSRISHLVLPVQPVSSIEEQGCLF
Pro-neuregulin-1, membrane-bound isoform (Homo sapiens), sequence (Q02297 whole entry, looked up, the tested form may be a part, canonical isoform): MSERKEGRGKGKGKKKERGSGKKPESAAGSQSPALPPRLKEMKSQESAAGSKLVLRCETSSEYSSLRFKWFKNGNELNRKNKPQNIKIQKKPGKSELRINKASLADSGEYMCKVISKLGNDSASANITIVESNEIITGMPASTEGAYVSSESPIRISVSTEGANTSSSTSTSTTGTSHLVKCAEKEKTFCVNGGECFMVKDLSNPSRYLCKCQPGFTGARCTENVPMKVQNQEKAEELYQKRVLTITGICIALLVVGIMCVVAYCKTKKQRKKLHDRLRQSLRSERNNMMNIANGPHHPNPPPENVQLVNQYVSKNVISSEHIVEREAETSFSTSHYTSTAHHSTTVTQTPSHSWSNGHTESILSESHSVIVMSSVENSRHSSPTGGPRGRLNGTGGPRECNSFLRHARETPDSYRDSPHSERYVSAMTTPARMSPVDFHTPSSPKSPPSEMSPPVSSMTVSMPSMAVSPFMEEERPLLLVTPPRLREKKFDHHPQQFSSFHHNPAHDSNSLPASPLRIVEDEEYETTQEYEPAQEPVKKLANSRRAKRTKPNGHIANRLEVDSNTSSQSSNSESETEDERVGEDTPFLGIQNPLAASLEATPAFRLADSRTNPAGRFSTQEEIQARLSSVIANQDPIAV
Neurogenic locus notch homolog protein 3 (Homo sapiens), sequence (Q9UM47 whole entry, looked up): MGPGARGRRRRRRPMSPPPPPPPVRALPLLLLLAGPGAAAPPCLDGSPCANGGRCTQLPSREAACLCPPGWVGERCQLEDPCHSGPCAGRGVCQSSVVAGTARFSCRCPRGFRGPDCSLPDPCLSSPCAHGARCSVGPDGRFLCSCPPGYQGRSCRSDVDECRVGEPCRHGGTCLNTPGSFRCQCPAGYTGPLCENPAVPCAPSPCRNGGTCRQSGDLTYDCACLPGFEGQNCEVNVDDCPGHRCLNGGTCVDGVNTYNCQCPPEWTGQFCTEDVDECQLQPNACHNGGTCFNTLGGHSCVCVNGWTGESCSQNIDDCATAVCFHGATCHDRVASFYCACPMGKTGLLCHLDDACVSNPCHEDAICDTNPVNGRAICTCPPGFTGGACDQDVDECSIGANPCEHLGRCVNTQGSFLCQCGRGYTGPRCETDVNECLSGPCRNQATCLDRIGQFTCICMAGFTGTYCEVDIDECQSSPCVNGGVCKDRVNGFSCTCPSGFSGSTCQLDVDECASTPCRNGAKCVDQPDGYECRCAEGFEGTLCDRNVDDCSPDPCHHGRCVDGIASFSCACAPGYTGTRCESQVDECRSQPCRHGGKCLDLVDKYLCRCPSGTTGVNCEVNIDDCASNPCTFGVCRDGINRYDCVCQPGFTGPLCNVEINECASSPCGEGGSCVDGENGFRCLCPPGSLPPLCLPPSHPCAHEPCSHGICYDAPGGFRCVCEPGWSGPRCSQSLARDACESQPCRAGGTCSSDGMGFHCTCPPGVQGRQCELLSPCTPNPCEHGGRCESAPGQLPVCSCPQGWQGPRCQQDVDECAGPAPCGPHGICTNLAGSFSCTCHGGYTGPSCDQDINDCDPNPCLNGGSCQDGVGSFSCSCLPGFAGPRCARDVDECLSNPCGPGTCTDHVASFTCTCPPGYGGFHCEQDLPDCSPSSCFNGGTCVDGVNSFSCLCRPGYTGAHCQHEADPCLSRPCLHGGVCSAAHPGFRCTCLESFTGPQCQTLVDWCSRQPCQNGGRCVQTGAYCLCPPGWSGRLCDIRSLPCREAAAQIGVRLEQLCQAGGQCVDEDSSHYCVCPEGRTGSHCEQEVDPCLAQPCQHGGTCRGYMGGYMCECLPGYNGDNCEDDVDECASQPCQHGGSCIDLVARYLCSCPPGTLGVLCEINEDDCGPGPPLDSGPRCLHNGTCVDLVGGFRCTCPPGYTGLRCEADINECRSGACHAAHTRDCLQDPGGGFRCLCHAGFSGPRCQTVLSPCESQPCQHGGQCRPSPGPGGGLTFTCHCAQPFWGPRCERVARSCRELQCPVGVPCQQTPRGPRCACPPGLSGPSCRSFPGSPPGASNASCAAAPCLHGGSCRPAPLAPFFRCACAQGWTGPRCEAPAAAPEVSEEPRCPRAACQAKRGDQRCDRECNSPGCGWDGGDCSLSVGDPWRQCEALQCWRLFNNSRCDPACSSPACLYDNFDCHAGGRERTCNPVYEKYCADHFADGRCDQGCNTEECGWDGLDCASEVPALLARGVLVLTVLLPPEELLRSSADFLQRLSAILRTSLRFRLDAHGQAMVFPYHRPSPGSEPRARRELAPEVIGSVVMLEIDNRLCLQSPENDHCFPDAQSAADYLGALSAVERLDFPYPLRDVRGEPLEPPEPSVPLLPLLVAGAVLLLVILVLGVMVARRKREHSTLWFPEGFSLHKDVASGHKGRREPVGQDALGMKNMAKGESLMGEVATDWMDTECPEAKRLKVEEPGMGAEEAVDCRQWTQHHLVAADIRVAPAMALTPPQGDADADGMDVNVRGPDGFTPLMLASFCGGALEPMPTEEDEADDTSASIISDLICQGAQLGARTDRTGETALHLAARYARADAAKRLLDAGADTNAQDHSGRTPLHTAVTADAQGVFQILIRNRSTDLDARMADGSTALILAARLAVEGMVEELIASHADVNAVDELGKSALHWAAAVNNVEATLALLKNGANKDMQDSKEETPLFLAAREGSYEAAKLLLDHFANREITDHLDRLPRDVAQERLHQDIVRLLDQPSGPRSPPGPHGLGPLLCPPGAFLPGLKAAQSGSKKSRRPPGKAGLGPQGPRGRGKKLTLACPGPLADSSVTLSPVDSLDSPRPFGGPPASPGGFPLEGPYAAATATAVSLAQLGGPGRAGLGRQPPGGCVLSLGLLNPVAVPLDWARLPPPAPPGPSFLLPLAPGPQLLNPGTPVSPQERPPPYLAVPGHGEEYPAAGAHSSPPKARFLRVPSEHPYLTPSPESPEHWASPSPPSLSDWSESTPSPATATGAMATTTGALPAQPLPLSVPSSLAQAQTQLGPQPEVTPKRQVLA

Structure (SMILES)	composite z-score [1]	composite z-score [2]	composite z-score [3]	composite z-score [4]	composite z-score [5]	composite z-score [6]	composite z-score [7]	z-score [8]	composite z-score [9]	composite z-score [10]	composite z-score [11]	z-score [12]	z-score [13]	z-score [14]	composite z-score [15]	z-score [16]	composite z-score [17]	composite z-score [18]	composite z-score [19]	composite z-score [20]
COC(=O)C1(CC(C)C)C=C2C(=C(C(C)C)C(=O)C2C)CN1 (stereo not given)	0.901	-0.241	-0.0578	-0.589	-0.507	0.607	0.19	1.65 (inactive)	0.315	-0.0603	-0.866	-0.166 (inactive)	-0.0608 (inactive)	1.08 (inactive)	0.412	-0.844 (inactive)	-0.0289	-1.29	-0.877	-0.103
COCCOC(=O)N1C(=O)[C@@]2(c3cc(C#CC4(O)CCCCCC4)ccc31)[C@H](c1ccccc1OCCO)N1[C@H](c3ccccc3)[C@H](c3ccccc3)OC(=O)[C@H]1[C@@H]2C(=O)N1CCCCCCC1	2.94	1.24	0.324	0.256	0.869	1.45	1.29	-0.926 (inactive)	2.73	1.83	1.54	1.94 (inactive)	1.26 (inactive)	3.54 (inactive)	3.47	0.0805 (inactive)	1.31	1.75	1.1	-0.0351
COCCOC(=O)N1C(=O)[C@@]2(c3cc(C#CC4=CCCCC4)ccc31)[C@H](C(=O)N1CCN(c3ncccn3)CC1)[C@H]1C(=O)O[C@H](c3ccccc3)[C@H](c3ccccc3)N1[C@@H]2c1ccccc1OCCO	-0.285	0.943	0.0346	0.616	0.793	0.591	1.15	1.45 (inactive)	0.636	-0.0237	1.53	1.3 (inactive)	0.683 (inactive)	4.42 (inactive)	2.75	1.96 (inactive)	-0.0687	1.14	1.04	-0.0749
COc1ccc(CCNC(=O)[C@@]2(Sc3ccc(C)cc3)CC(=O)N(Cc3cc(C(F)(F)F)cc(C(F)(F)F)c3)[C@@H]2c2ccc(CO)cc2)cc1	0.575	-0.748	-0.188	-0.498	-1.79	-0.854	-0.637	0.522 (inactive)	-0.498	0.132	-0.772	-1.11 (inactive)	-0.912 (inactive)	-0.683 (inactive)	0.92	-0.466 (inactive)	0.344	-1.69	-1.26	-0.213
Cc1ccc(S[C@]2(C(=O)NCCCN(C)C)CC(=O)N(Cc3ccccc3Cl)[C@@H]2c2ccc(CO)cc2I)cc1	1.23	-0.42	-0.0996	-0.855	-1.17	1.07	0.801	-1.4 (inactive)	0.141	-0.0346	-0.338	0.641 (inactive)	-2.52 (inactive)	1.43 (inactive)	0.605	0.562 (inactive)	0.258	-0.845	-1.22	-0.209
[N-]=[N+]=NCc1ccccc1[C@@H]1OC(c2ccc(OCCCO)cc2)=N[C@]1(Cc1ccccc1)C(=O)NCc1ccccc1	-0.158	-0.649	0.227	0.22	1.3	1.56	0.744	-2.16 (inactive)	0.846	0.0373	0.872	1.26 (inactive)	0.8 (inactive)	8.96 (active)	3.12	0.615 (inactive)	0.239	-0.0171	0.672	-0.117
COCCCN1C(=O)[C@@]2(Cc3ccccc31)c1ccccc1C(=O)N(Cc1ccccc1OC)[C@H]2c1ccc(CO)cc1	0.303	-0.457	-0.122	-0.279	-0.228	0.731	-0.944	-0.193 (inactive)	0.023	-0.181	0.727	-1.14 (inactive)	-0.2 (inactive)	-1.33 (inactive)	1.04	0.258 (inactive)	0.0224	-0.913	-0.274	-0.108
CC(C)CNC(=O)[C@@H]1c2ccccc2C(=O)N(C(C)C)[C@H]1c1ccc(CO)cc1	0.172	-0.0466	-0.138	-0.466	-0.811	-0.566	1.41	-0.981 (inactive)	-0.117	-0.261	0.12	-1.37 (inactive)	0.0396 (inactive)	-0.421 (inactive)	2.33	0.794 (inactive)	-0.166	0.126	0.0151	-0.246
COC(=O)c1ccc([C@H](NC(=O)c2ccccc2)[C@]2(C)C[C@H]2C2CCCCC2)cc1	0.735	-0.678	0.056	0.172	1.22	1.18	0.678	-1 (inactive)	0.86	0.245	0.0232	0.696 (inactive)	1.52 (inactive)	-1.23 (inactive)	3.03	-1.38 (inactive)	0.223	-0.178	1.05	-0.116
COc1ccc([Si](C)(C)[C@H]2[C@H](CCO)O[C@@]3(C(=O)N(Cc4ccccc4)c4ccc(N(C=O)c5ccccc5)cc43)[C@@H]2C)cc1	-0.317	0.242	-0.103	0.199	0.697	0.929	0.818	-0.919 (inactive)	0.643	-0.0994	1.57	-0.347 (inactive)	1.08 (inactive)	20.3 (active)	1.65	0.773 (inactive)	-0.182	0.513	1.09	-0.0121
